From PubChem BioAssay (NCATS)
Records with an inconclusive call do not appear. The source made the active and inactive calls. Calls come from the whole dose curve; as a rule, active = well fitted curve in the direction sought with a large enough effect; inconclusive = small, poorly fitted or top-dose-only effect, or another doubt; inactive = no such curve, though single readings can be large; an effect the other way counts as inactive or inconclusive.

Assay: MultiTox-Fluor Cytotoxicity Assay - LYMP1-002 - Dead Cells (AID 960); note: nearly all actives have a fitted effect of over 60% in size
Conditions: LYMP1-002 lymphoblastoid cells, dead-cell protease fluorescence; series mostly up to 46.1 µM
Summary of the method: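 LYMP1-002 cells 2500/well; 5 hr 37 C pre-incubation; compound 16 hr 37 C; MultiTox-Fluor reagent 60 min RT; dead-cell fluor Ex/Em 485/520. Norm. to DMSO (0%) vs 15 uM tetraoctylammonium bromide (100%); Hill AC50.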
Potency is the fitted concentration of half-maximal effect.

SMILES	Potency
CN(C)CCC=C1c2ccccc2CCc2ccccc21	25.1 µM (active)
Cc1c(O)cccc1C(=O)N[C@@H](CSc1ccccc1)[C@H](O)CN1C[C@H]2CCCC[C@H]2C[C@H]1C(=O)NC(C)(C)C	31.6 µM (active)
CC(C)C(=O)Nc1ccc([N+](=O)[O-])c(C(F)(F)F)c1	15.8 µM (active)

Assay: MultiTox-Fluor Cytotoxicity Assay - LYMP1-003 - Dead Cells (AID 961); note: nearly all actives have a fitted effect of over 70% in size
Conditions: LYMP1-003 lymphoblastoid cells, dead-cell protease fluorescence; series mostly up to 92.2 µM
Summary of the method: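 Dead-cell protease release, detected as bis-AAF-R110 fluorescence at 485/520 nm, was measured in LYMP1-003 cells after 16 h compound treatment at 37 C. AC50 values came from Hill-modeled qHTS curves normalized to DMSO (0%) and 15 uM tetraoctylammonium bromide (100%).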

SMILES	Potency
COc1cc2c(c(OC)c1OC)-c1ccc(OC)c(=O)cc1[C@@H](NC(C)=O)CC2	0.631 µM (active)
CC/C(=C(\c1ccccc1)c1ccc(OCCN(C)C)cc1)c1ccccc1	39.8 µM (active)
CC1=C(/C=C/C(C)=C/C=C/C(C)=C/C(=O)Nc2ccc(O)cc2)C(C)(C)CCC1	39.8 µM (active)
